System: Vero E6 infected with SARS-CoV-2
Test: inhibition of SARS-CoV-2 cytopathic effect; higher = more antiviral protection, active = above 15
Conditions: 48 h

Measured: inhibition of SARS-CoV-2 cytopathic effect

O=C(N[C@H](CO)[C@H](O)c1ccc([N+](=O)[O-])cc1)C(Cl)Cl [chloramphenicol]
inactive: 1 nM 0.28% | 8.33 nM -0.6% | 100 nM -1.23% | 833.33 nM 0.21% | 10000 nM -3.04%

COCCNC(=O)COc1ccc(OCCNC[C@H](O)COc2ccccc2)cc1
inactive: 1 nM 0.49% | 8.33 nM 1.84% | 100 nM -1.53% | 833.33 nM -1.02% | 10000 nM -6.62%

C=C1/C(=C\C=C2/CCC[C@]3(C)[C@@H]([C@H](C)CCCC(O)(C(F)(F)F)C(F)(F)F)CC[C@@H]23)C[C@@H](O)C[C@@H]1O [falecalcitriol]
inactive: 1 nM -0.53% | 8.33 nM 0.41% | 100 nM -1.28% | 833.33 nM 0.88% | 10000 nM -2.37%

CC(C)n1nc(-c2ccc3oc(N)nc3c2)c2c(N)ncnc21
inactive: 1 nM 1.94% | 8.33 nM 2.32% | 100 nM 1.66% | 833.33 nM -3.23% | 10000 nM -4.59%

C[C@H](CCC(=O)O)[C@H]1CC[C@H]2[C@@H]3CC[C@@H]4C[C@H](O)CC[C@]4(C)[C@H]3C[C@H](O)[C@]12C [deoxycholic-acid]
inactive: 1 nM -0.18% | 8.33 nM 0.25% | 100 nM -1.84% | 833.33 nM -1.15% | 10000 nM -0.42%

CCS(=O)(=O)c1cccc(-c2cc(C(=O)NC3CCN(C)CC3)c(C)c3[nH]c4ncc(C)cc4c23)c1
inactive: 1 nM 3.23% | 8.33 nM 0.63% | 100 nM 1.19% | 833.33 nM -0.44% | 10000 nM -2.17%

COc1ccc(C(=O)N2CCCc3cc(C4=NNC(=O)SC4C)ccc32)cc1OC (stereo not given)
inactive: 1 nM -1.28% | 8.33 nM 2.27% | 100 nM 0.07% | 833.33 nM 0.74% | 10000 nM 4.36%

CSc1ccc(C(=O)N[C@@H]2CCCC[C@@H]2NC(=O)CNC(=O)c2cc(C(F)(F)F)ccc2NC(=O)NC(C)C)cc1
inactive: 1 nM 4.3% | 8.33 nM -0.79% | 100 nM 0.52% | 833.33 nM 0.24% | 10000 nM 0.79%

CC(C)c1c2cc(-c3ccnc(N[C@H]4CC[C@H](NC5CCOCC5)CC4)n3)ccc2nn1C
inactive: 1 nM -0.19% | 8.33 nM -1.61% | 100 nM -2.09% | 833.33 nM -20.8% | 10000 nM -0.88%

O=C(OCCN1CCOCC1)c1cccnc1Nc1cccc(C(F)(F)F)c1 [morniflumate]
inactive: 1 nM -1.61% | 8.33 nM -3.25% | 100 nM -3.87% | 833.33 nM -4.12% | 10000 nM -5.47%

c1ccc(-c2n[nH]cc2-c2ccnc3ccccc23)nc1
inactive: 1 nM 1.81% | 8.33 nM -0.93% | 100 nM -2.43% | 833.33 nM -2.05% | 10000 nM -1.69%

NCCCCN=C(N)N [agmatine]
inactive: 1 nM 2.36% | 8.33 nM 2.56% | 100 nM -1.24% | 833.33 nM -2.12% | 10000 nM -4.69%

CCn1c(N)c(C(=O)NC)c(=O)c2ccc(C#C[C@@](C)(O)COC)nc21
inactive: 1 nM 0.13% | 8.33 nM -0.62% | 100 nM -1.69% | 833.33 nM 0.68% | 10000 nM 6.9%

CS(=O)(=O)N(Cc1ccco1)C[C@@H](O)Cn1c2ccccc2c2ccccc21
inactive: 1 nM 3.16% | 8.33 nM 2.61% | 100 nM -0.72% | 833.33 nM 0.77% | 10000 nM 9.76%

CC(=O)NCC(=O)N[C@H](CCC(=O)O)C(=O)O [N-acetylglycyl-D-glutamic-acid]
inactive: 1 nM 1.3% | 8.33 nM -0.41% | 100 nM -0.4% | 833.33 nM -0.04% | 10000 nM 1.12%

C=CCn1c(=O)c2cnc(Nc3ccc(N4CCN(C)CC4)cc3)nc2n1-c1cccc(C(C)(C)O)n1
inactive: 1 nM -1.29% | 8.33 nM 2.7% | 100 nM 0.63% | 833.33 nM -3.99% | 10000 nM -6.53%

CC(C)CNc1ccnc(NCc2csc(-c3ccccc3)n2)n1
inactive: 1 nM 0.06% | 8.33 nM 1.07% | 100 nM 0.03% | 833.33 nM 0.39% | 10000 nM -2.77%

COc1cc2c(Oc3ccc4[nH]c(C)cc4c3F)ccnc2cc1OCC1(N)CC1 [anlotinib]
inactive: 1 nM 1.84% | 8.33 nM -1.41% | 100 nM 1.56% | 833.33 nM 1.39% | 10000 nM -7.82%

CC(C)(C=O)Cc1cc(C(C)(C)C)c(O)c(C(C)(C)C)c1
inactive: 1 nM 3.54% | 8.33 nM 2.95% | 100 nM 2.75% | 833.33 nM 2.01% | 10000 nM 1.01%

NC(=O)CN1CCCC1=O [piracetam]
inactive: 1 nM 0.23% | 8.33 nM -1.52% | 100 nM 3.28% | 833.33 nM -1.35% | 10000 nM -0.57%

COc1c(N2CCNC(C)C2)c(F)cc2c(=O)c(C(=O)O)cn(C3CC3)c12 (stereo not given) [gatifloxacin]
inactive: 1 nM -0.1% | 8.33 nM 1.9% | 100 nM 0.16% | 833.33 nM 0.37% | 10000 nM -2.52%

CN1c2cc3c(cc2N=C(c2ccc(C(=O)O)cc2)c2ccccc21)C(C)(C)CCC3(C)C
inactive: 1 nM 4.92% | 8.33 nM 2.01% | 100 nM -1.76% | 833.33 nM 0.01% | 10000 nM -7.42%

NC(=O)[C@H]1CCS[C@@H]2C[C@]3(CCCN3C(=O)Cc3ccc(NC(=O)COc4ccc(Cl)cc4Cl)cc3)C(=O)N12
inactive: 1 nM 0.49% | 8.33 nM 0.01% | 100 nM 1.37% | 833.33 nM 0.74% | 10000 nM -6.32%

O=C(C[S+]([O-])C(c1ccccc1)c1ccccc1)NO (stereo not given) [adrafinil]
inactive: 1 nM -1.03% | 8.33 nM -1.5% | 100 nM -3.32% | 833.33 nM 1.58% | 10000 nM -1.53%

N[C@@H](CCC(=O)N[C@@H](CSN=O)C(=O)NCC(=O)O)C(=O)O [S-nitrosoglutathione]
inactive: 1 nM 0.29% | 8.33 nM 0.8% | 100 nM -1.28% | 833.33 nM -3.1% | 10000 nM -0.66%

CCN1CCN(C(=O)N[C@@H](C(=O)N[C@@H]2C(=O)N3[C@@H]2SC(C)(C)[C@@H]3C(=O)O)c2ccccc2)C(=O)C1=O [piperacillin]
inactive: 1 nM -0.76% | 8.33 nM 0.86% | 100 nM -1.44% | 833.33 nM -0.01% | 10000 nM 0.01%

CN=C(N)NCCC[C@H](N)C(=O)O [L-monomethylarginine]
inactive: 1 nM -0.78% | 8.33 nM -1.38% | 100 nM 0.7% | 833.33 nM 1.39% | 10000 nM -1.85%

CN(C)[C@@H](CCOc1cccc2ccccc12)c1ccccc1 [dapoxetine]
inactive: 1 nM 1.42% | 8.33 nM 3.51% | 100 nM 1.54% | 833.33 nM 0.31% | 10000 nM 1.17%

O=C1c2ccccc2CCC1CNCCc1ccc(O)cc1 (stereo not given)
inactive: 1 nM 0.05% | 8.33 nM -1.18% | 100 nM -2.27% | 833.33 nM -0.45% | 10000 nM -0.46%

Cn1c(=O)n(-c2ccc(C(C)(C)C#N)cc2)c2c3cc(-c4cnc5ccccc5c4)ccc3ncc21
inactive: 1 nM 1.43% | 8.33 nM -0.22% | 100 nM 0.93% | 833.33 nM -5.08% | 10000 nM -5.4%

COc1ccn2ncc(-c3nc4[nH]nc(NC(=O)c5ccc(F)cc5)c4cc3F)c2c1
inactive: 1 nM 1.72% | 8.33 nM -0.95% | 100 nM 0.38% | 833.33 nM -3.07% | 10000 nM -6.79%

O=C(O)c1ccc(/C=C2\SC(=S)N(c3cccc(C(F)(F)F)c3)C2=O)cc1
inactive: 1 nM -0.08% | 8.33 nM -0.83% | 100 nM -2.17% | 833.33 nM -1.38% | 10000 nM -0.46%

Cc1cc(C)c(NC(=O)C2CC3CCC2C3)c(C)c1 (stereo not given)
inactive: 1 nM -1.62% | 8.33 nM -1.21% | 100 nM -3.03% | 833.33 nM -0.39% | 10000 nM 2.61%

Nc1ccc(S(=O)(=O)c2ccc(N)cc2)cc1 [dapsone]
inactive: 1 nM -2.51% | 8.33 nM 2.16% | 100 nM 0.46% | 833.33 nM 11.1% | 10000 nM 1.03%

CN(C)/C=N/c1c(I)cc(I)c(CCC(=O)O)c1I [iopodic-acid]
inactive: 1 nM -3.57% | 8.33 nM 0.15% | 100 nM -0.76% | 833.33 nM 0.26% | 10000 nM -2.24%

CN1[C@@H]2C[C@@H](OC(=O)[C@H](CO)c3ccccc3)C[C@H]1[C@@H]1O[C@@H]12
inactive: 1 nM 1.79% | 8.33 nM 1.73% | 100 nM 1.2% | 833.33 nM 1.41% | 10000 nM 0.06%

CCCC[C@@]1(C2CCCC2)Cc2cc(OCCCC(=O)O)c(Cl)c(Cl)c2C1=O
inactive: 1 nM 2.56% | 8.33 nM 0.21% | 100 nM 0.81% | 833.33 nM 2.21% | 10000 nM 2.61%

Cc1nc(-c2ccc(OCC(C)C)c(C#N)c2)sc1C(=O)O [febuxostat]
inactive: 1 nM -0.9% | 8.33 nM -0.46% | 100 nM -0.43% | 833.33 nM 2.99% | 10000 nM 1.58%

CC#CCC(C)[C@H](O)/C=C/[C@@H]1[C@H]2C/C(=C/CCCC(=O)O)C[C@H]2C[C@H]1O (stereo not given in full) [iloprost]
inactive: 1 nM -0.22% | 8.33 nM -1.1% | 100 nM -0.18% | 833.33 nM -2.21% | 10000 nM -1.94%

CC[C@H](C)[C@H](N)C1=N[C@H](C(=O)N[C@@H](CC(C)C)C(=O)N[C@H](CCC(=O)[O-])C(=O)N[C@H](C(=O)N[C@H]2CCCCNC(=O)[C@H](CC(N)=O)NC(=O)[C@@H](CC(=O)[O-])NC(=O)[C@H](Cc3cnc[nH]3)NC(=O)[C@@H](Cc3ccccc3)NC(=O)[C@H]([C@@H](C)CC)NC(=O)[C@@H](CCCN)NC2=O)[C@@H](C)CC)CS1.[Zn+2] [bacitracin-zinc]
inactive: 1 nM 1.46% | 8.33 nM 1.2% | 100 nM 2.85% | 833.33 nM -0.14% | 10000 nM 0.15%

Reference: the supplement of paper PMC13380429
